Measured values reported in PubChem BioAssay AID1159580 (chemical genetic matrix, 2015).
Out of some 5,500 compounds screened, about 2,000 (36%) were called active. About 18% were inconclusive and are not listed. Cut-off read from the data, not from the text of the source: active = normalized growth mostly below about 0.91 (no sharp cut-off); inconclusive = no clear call, values can overlap the other calls; inactive = mostly above about 0.92. Some of the results follow.

Assay: chemical genetic growth profiling, strain panel (AID 1159580);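 note: tested at 20 µM; growth read once vehicle control cultures reached saturation at 30 °C; 1 = growth at the plate median or of vehicle wells; lower values mean less growth of the strain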
Details: growth OD

Measured: normalized growth

N#CCCC1(CCC#N)c2ccccc2-c2ccccc21
inactive: S. cerevisiae deletion strains, locus YAL013W, strain DEP1, stronger effect = lower value 0.99 | S. cerevisiae deletion strains, locus YBR229C, strain ROT2, stronger effect = lower value 1.02 | S. cerevisiae deletion strains, locus YDL101C, strain DUN1, stronger effect = lower value 1.03 | S. cerevisiae deletion strains, locus YDL134C, strain PPH21, stronger effect = lower value 1.02 | S. cerevisiae deletion strains, locus YDR150W, strain NUM1, stronger effect = lower value 1.01 | S. cerevisiae deletion strains, locus YEL061C, strain CIN8, stronger effect = lower value 1.01 | S. cerevisiae deletion strains, locus YGR078C, strain PAC10, stronger effect = lower value 1.01 | S. cerevisiae deletion strains, locus YHR030C, strain SLT2, stronger effect = lower value 1.05 | S. cerevisiae deletion strains, locus YHR087W, strain rtc3, stronger effect = lower value 1.03 | S. cerevisiae deletion strains, locus YJR043C, strain POL32, stronger effect = lower value 1.01 | S. cerevisiae deletion strains, locus YJR075W, strain HOC1, stronger effect = lower value 1.01 | S. cerevisiae deletion strains, locus YLR039C, strain RIC1, stronger effect = lower value 1.06 | S. cerevisiae deletion strains, locus YLR058C, strain SHM2 (second series), stronger effect = lower value 1.01 | S. cerevisiae deletion strains, locus YLR085C, strain ARP6, stronger effect = lower value 1.03 | S. cerevisiae deletion strains, locus YLR262C, strain YPT6, stronger effect = lower value 1.01 | S. cerevisiae deletion strains, locus YML094W, strain GIM5, stronger effect = lower value 1.03 | S. cerevisiae deletion strains, locus YMR219W, strain ESC1, stronger effect = lower value 1.03 | S. cerevisiae deletion strains, locus YMR263W, strain SAP30, stronger effect = lower value 1.02 | S. cerevisiae deletion strains, locus YNL153C, strain GIM3, stronger effect = lower value 1.04 | S. cerevisiae deletion strains, locus YNL298W, strain CLA4 (second series), stronger effect = lower value 1.01 | S. cerevisiae deletion strains, locus YNL322C, strain KRE1, stronger effect = lower value 1.01 | S. cerevisiae deletion strains, locus YNR030W, strain Alg12, stronger effect = lower value 1 | S. cerevisiae deletion strains, locus YOL006C, strain TOP1, stronger effect = lower value 1.08 | S. cerevisiae deletion strains, locus YPL055C, strain LGE1, stronger effect = lower value 1.03 | S. cerevisiae deletion strains, locus YPL241C, strain CIN2, stronger effect = lower value 1.01 | S. cerevisiae deletion strains, locus YPR135W, strain CTF4, stronger effect = lower value 1.11 | S. cerevisiae strains, strain wild type, stronger effect = lower value 1.03
